Rows were chosen to be rich in hits. Some 4% of all compounds tested hit in one or more screens of this group.
VHR inh abs: VHR1 phosphatase inhibitors, primary screen, biochemical, absorbance, uHTS; recombinant VHR phosphatase, pNPP absorbance; inhibition, % at 13.3 µM; 290,000 tested, 0.52% active; Dual specificity protein phosphatase 3 (Homo sapiens), P51452; in the data active = inhibition above about 50%
Target sequence (P51452 whole entry, looked up): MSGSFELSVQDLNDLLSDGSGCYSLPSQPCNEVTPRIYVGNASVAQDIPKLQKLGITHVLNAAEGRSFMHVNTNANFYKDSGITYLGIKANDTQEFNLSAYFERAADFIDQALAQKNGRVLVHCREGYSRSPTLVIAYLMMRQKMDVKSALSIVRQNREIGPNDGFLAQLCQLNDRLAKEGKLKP
BoNT F protease: BoNT/F light chain protease inhibitors, primary screen, biochemical, flow cytometry, MLPCN library; Botulinum neurotoxin type F light chain protease (Clostridium botulinum); Multiplex microsphere protease cleavage assay; inhibition, % at 10 µM; 360,000 tested, 0.22% active; AID 588497, 2011; in the data active = inhibition above about 35%, passing the limit was not always enough; inconclusive = no clear call, values can overlap the other calls; note: plate controls were buffer without enzyme for full effect and enzyme alone for no effect
MazF activator: activators of E. coli MazEF toxin-antitoxin RNase, primary screen, biochemical, fluorescence, uHTS. AID 504720, 2011. 350,000 tested, 0.32% active. FAM/BHQ RNA-DNA oligo cleavage fluorescence, 5 h. activation, % at 20 µM. Endoribonuclease toxin MazF (Escherichia coli (strain K12)), P0AE70; in the data active = activation above about 50%
Target sequence (P0AE70 whole entry, looked up): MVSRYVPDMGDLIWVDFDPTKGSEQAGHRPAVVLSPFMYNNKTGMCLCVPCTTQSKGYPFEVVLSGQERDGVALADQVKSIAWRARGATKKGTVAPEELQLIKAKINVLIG
Anthrax LF inh2: Bacillus anthracis LF protease inhibitors, primary screen, biochemical, multiplex microsphere, MLPCN library. Lethal factor (Bacillus anthracis), P15917. multiplex microsphere protease cleavage assay. inhibition, % at 10 µM. 360,000 tested, 0.12% active. AID 588501, 2011; note: plate controls were buffer without enzyme for full effect and enzyme alone for no effect
Autofluor counter: counter-screen for toxin protease inhibitors: compound fluorescence. fluorescence intensity (concentration not given with the values). 360,000 tested, 3.1% active. compound autofluorescence counterscreen, microsphere flow cytometry; stronger effect = higher value; in the data active = fluorescence intensity above about 16000; inconclusive = no clear call, values can overlap the other calls
BoNT-A LC inh2: BoNT/A light chain protease inhibitors, primary screen, biochemical, flow cytometry, MLPCN library; Botulinum neurotoxin type A light chain protease (Clostridium botulinum A str. ATCC 3502); multiplex microsphere protease substrate cleavage; inhibition, % at 10 µM; 360,000 tested, 0.17% active; AID 588499, 2011; note: plate controls were buffer without enzyme for full effect and enzyme alone for no effect
An asterisk follows results filed as active; ? = inconclusive; . = no result given. Cut-off read from the data, not from the text of the source, unless noted: active = inhibition above about 30%; inconclusive = no clear call, values can overlap the other calls; inactive = below that.

SMILES | VHR inh abs | BoNT F protease | MazF activator | Anthrax LF inh2 | Autofluor counter | BoNT-A LC inh2
Cn1nnc(NC(=O)C(c2ccccc2)c2ccccc2)n1 | 8 | 6 | 2 | -4 | 14865 | 3
Cc1nc2ccccc2c(=O)n1NC(=O)c1c(O)c2c(n(CC(C)C)c1=O)CCCC2 | 4 | 2 | -45 | 0 | 19971* | 1
Cc1oc(-c2ccc(Cl)cc2)nc1CS(=O)CC(=O)N1CCC2(CC1)OCCO2 (stereo not drawn) | 25 | -3 | -11 | -18 | ? | 0
CCC(=NCCCN(CC)CC)c1c(O)n(-c2ccccc2)c(=O)[nH]c1=O | 21 | -3 | 3 | 1 | 24318* | -2
Cc1cc(C(=O)NCc2ccccc2)c(=O)[nH]c1C | 15 | -6 | 4 | -8 | 23927* | -4
COc1ccc(NCC(=O)Nc2ccc(C#N)cc2)cc1Cl | 0 | -4 | 11 | -1 | 22730* | 1
CN1CCN(C(=O)COc2ccc(S(=O)(=O)Nc3ccc(Cl)cc3)cc2)CC1 | . | -2 | 5 | -4 | 3783 | 0
COCCNC(=O)/C(C#N)=C1\N=C(NC(=O)c2ccco2)c2ccccc21 | . | 1 | 8 | 6 | 3723 | 2
COc1ccc(/C=C2\C(=O)NCC(=O)N2Cc2ccccc2)cc1 | 4 | 5 | -1 | -12 | ? | -1
O=S(=O)(Nc1ccc(Br)cc1)c1cccc(NC(=S)NCCN2CCOCC2)c1 | 16 | -12 | 6 | -4 | 3023 | -2
C=CCn1c(SCC#N)nc2ccccc2c1=O | 3 | 9 | 2 | 2 | 2967 | 0
COc1ccc(CNS(=O)(=O)c2ccc(-c3cc(C)no3)cc2)cc1 | 60* | -2 | -7 | 3 | 5733 | -3
COc1ccc(OCC(=O)NNc2c3ccccc3nc3ccccc23)cc1 | 9 | -2 | -1 | -6 | 16716* | 0
Cc1ccc(NC(=S)NC(=O)c2c(-c3ccccc3Cl)noc2C)cc1 | 20 | -1 | -3 | 0 | 22637* | ?
Cc1ccccc1OC1C(=O)N(Cc2ccc3c(c2)OCO3)C1c1sccc1C (stereo not drawn) | -20 | 4 | -6 | -3 | 22460* | ?
CN(C)c1ccc(CC(=O)N2CCCCC2c2cc(C(=O)Nc3ccccc3Cl)no2)cc1 (stereo not drawn) | . | -3 | . | -8 | 3989 | 0
O=C(CCn1nnc2ccccc21)Nc1nnc(Cc2ccc(F)cc2)s1 | 15 | -4 | 21 | ? | 7478 | ?
COc1ccc(NC(=O)C2CC(=O)N(c3ccccc3C)C2)c(OC)c1 (stereo not drawn) | 58* | 9 | 10 | -8 | 2783 | -1
O=C(Cc1ccccc1)Nc1cccc(-c2nc3ncccc3o2)c1 | 6 | -9 | 5 | 0 | 4846 | -1
O=C(Nc1ccc(OCC(=O)N2CCOCC2)cc1)c1ccccc1Cl | 14 | -6 | 1 | 4 | 6435 | -2
CCc1nc(SCC(=O)Nc2ccc3c(c2)OCCO3)c2oc3ccccc3c2n1 | 31 | 5 | -15 | -1 | 2148 | 0
CC1CCC/C(=C\Nc2ccc3c(c2)OCO3)C1=O (stereo not drawn) | -9 | -11 | -11 | -6 | 22454* | 0
O=C(Nc1ccc2c(c1)OCO2)C1CCCN1C(=O)OCc1ccccc1 (stereo not drawn) | 26 | 2 | -2 | 1 | 3691 | 1
COC(=O)c1ccc(CN2CCC(CO)(Cc3ccccc3Cl)CC2)cc1 | 8 | -2 | 3 | 8 | 3583 | -1
CC(C)(C)C(=O)Nc1nc(C2CCCN2S(=O)(=O)c2ccc(Cl)cc2)cs1 (stereo not drawn) | 6 | -3 | 50* | -3 | 2844 | 0
O=C(CSc1nnc(-c2ccccn2)n1-c1ccc(Cl)cc1)Nc1ccc2c(c1)OCO2 | -19 | 2 | -5 | 0 | 22588* | 2
CSCCC(NC(=O)c1ccc(Cl)cc1Cl)C(=O)OCC(N)=O (stereo not drawn) | 13 | . | 2 | . | . | .
Cc1cc(N/C(=N/S(=O)(=O)c2cc(F)ccc2F)c2ccccc2)n(-c2ccccc2)n1 | 50 | -7 | 15 | -4 | 5291 | 0

Bioassay records (PubChem BioAssay)
